According to PubChem BioAssay (NCATS):
A number with no mark means an inactive call. No rule for the calls is given here.
Potency is read from the fitted curve at half-maximal effect.

The molecules below were run on HIV-1 nucleocapsid protein NCp7 (binding to TG oligonucleotide) (assay: HIV Nucleocapsid (AID 346;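 also: potency is for inhibitors that block NC binding and lower polarization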)). Details: HIV-1 NC / fluorescein-TGTGTGTG probe, fluorescence polarization.
Method in brief: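 Fluorescence polarization readout: labelled TG4xF oligo (10 nM) with 100 nM nucleocapsid protein, high-salt (250mM NaCl) Hepes pH 7.5 buffer containing zinc and fresh reducing agents. Compounds added by pin tool; incubation 1 hr, room temperature.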
In the case of `CC(C)NC(=O)N1CCCC2(CCN(S(=O)(=O)c3ccccc3)CC2)C1`, the Potency is reported as > 4 µM.
For `COc1ccccc1-c1cncnc1Nc1ccc(F)cc1`, the Potency was > 20 µM.
`Cn1cccc1C(=O)N1CCC2(CCCN(c3ccc(-c4ccccc4)cc3)C2)CC1` was tested, and the Potency was > 20 µM.
With `COc1ccc2[nH]cc(CCNc3nc(-c4ccccc4OC)nc4ccccc34)c2c1` the Potency was > 20 µM.
`N#Cc1cccc(-c2ccc3ncnc(NC4CCNCC4)c3c2)c1` was tested, and the Potency was > 20 µM.
With `c1cncc(-c2cc(NCc3cccs3)ncn2)c1` the Potency was > 20 µM.
With `COc1ncc2nc(-c3cn(C)c4ccccc34)c(=O)n(C[C@H]3CCCO3)c2n1` the Potency was > 20 µM.
`COc1cccc(Nc2ncc3ncc(=O)n(Cc4ccc(F)cc4)c3n2)c1` was tested, and the Potency was > 20 µM.
For `COC(=O)N1CCC2(CCN(C(=O)Nc3cccc(C#N)c3)CC2)CC1`, the Potency was > 20 µM.
With `Cn1cccc1C(=O)N1CCC2(CCCN(C(=O)Nc3cccc(F)c3)C2)CC1` the Potency was > 20 µM.
For `N#Cc1ccc(CN2CCCC3(CCN(S(=O)(=O)c4ccccc4)CC3)C2)cc1`, the Potency was > 20 µM.
With `CN(C)C(=O)c1ccc(-c2nc(NC3CCNCC3)c3ccccc3n2)cc1` the Potency was > 20 µM.
For `COc1ccc(C(=O)N2CCC3(CC2)CN(c2ccncc2)C3)cc1`, the Potency was > 20 µM.
For `COc1cccc(Cn2c(=O)c(-c3cccs3)nc3cnc(N4CCOCC4)nc32)c1`, the Potency was > 20 µM.
For `CN1CC[C@@]2(CCCN(S(=O)(=O)c3ccccc3)C2)C1`, the Potency was > 20 µM.
